Assay outcomes deposited in PubChem by several laboratories.
Cardiac RTF inh – cardiac RTF calcium desensitization; P19429+P45379; IANBD-labeled cardiac RTF, Ca2+ fluorescence; inhibition, % at 7.15 µM; hit rate 0.12% among 340,000; AID 493244;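 active means inhibition above the mean inhibition of all tested compounds plus 3 SD, cut at about 17% in these data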;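 further: assay run at fixed EC70 calcium of 1.6 mM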
ANO1 block – mouse TMEM16A channel inhibition, primary screen; Q8BHY3; HEK293 TMEM16A/YFP iodide influx fluorescence, ionomycin; normalized B-score (activity score, 25-100; higher = stronger inhibition) at 10 µM; hit rate 1.2% among 310,000; AID 588511;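 active means ratio plate-corrected score three or more library SD toward inhibition, starting fluorescence score within five deviations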;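 further: score derived from kinetic fluorescence span divided by baseline fluorescence per well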
cardiac RTF act – increases calcium sensitivity of human cardiac regulated thin filaments; P19429+P45379; hit rate 0.24% among 340,000; activation, % at 7.2 µM; IANBD-labeled TnC RTF fluorescence at EC20 calcium; 0% EC20 calcium, 100% full calcium;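 active means activation above the mean over all tested compounds plus 3 SD, cut at about 30% in these data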;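 further: rise in fluorescence read as greater calcium sensitivity of cardiac thin filaments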
ANO1 activ – activators or potentiators of mouse TMEM16A chloride channel; B-score at 10 µM; hit rate 0.3% among 340,000; Q8BHY3; HEK293 TMEM16A/YFP-H148Q/I152L, iodide quench fluorescence; hits give low values;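 active means fluorescence-ratio B-score plate-corrected deviation score at least 3 library SD below zero, with starting fluorescence score within 5 deviations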;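 further: channel opened by trigger with iodide after compound preincubation; score built on the fluorescence ratio of max minus min over baseline; more negative score means more quench and so TMEM16A activation or potentiation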
CRFR2-BP antag – blocks CRF-induced signaling of the CRF-BP/CRF-R2 complex; HEK293 CRF-R2/CRF-BP, CRF-induced calcium fluorescence; inhibition, % at 11.8 µM; hit rate 0.59% among 350,000;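 active means inhibition of the ligand-induced calcium signal above about 50% at the single tested concentration, limit read from the data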
CRFR2-BP ag – CRF-BP/CRF-R2 complex agonism; HEK293 CRF-R2/CRF-BP, calcium dye fluorescence (FLIPR); percent of saturating CRF peptide response; activation, % at 13.2 µM; hit rate 0.46% among 350,000; AID 588473;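 active means activation of at least 50%, plus an integration ratio under a set limit after plate pattern correction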;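 further: plate controls were neutral control wells without compound for no effect and CRF at EC100 for full effect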
TMEM16A reconf – TMEM16A (mouse) chloride channel inhibition, re-confirmation; shares compounds with ANO1 block; HEK293 TMEM16A/YFP-H148Q, iodide quench fluorescence; ionomycin added to raise cell calcium; inhibition, % at 10 µM; hit rate 39% among 2,300; AID 652189;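 active means mean duplicate percent inhibition, scaled so buffer wells are 0 and the reference blocker 100, over three buffer SD above buffer mean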
HEK293 Ca mobil – alters calcium mobilization in TMEM16A HEK293 cells, counter-screen | shares compounds with ANO1 block | TMEM16A/YFP HEK293, Fluo4 calcium mobilization | calcium response (% of ionomycin), % at 10 µM | hit rate 2% among 2,300 | AID 652231;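 active means duplicate-averaged calcium signal over 20% of the ionomycin maximum, relative to buffer baseline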;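 further: each well's signal is peak minus trough fluorescence divided by its pre-addition baseline; 0% = buffer wells and 100% = ionomycin wells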
YFP-HEK293 quench – acts in parental YFP-HEK293 cells lacking TMEM16A, counter-screen. shares compounds with ANO1 block. iodide YFP quench, ionomycin. YFP ratio F(max-min)/F0 at 10 µM. 2,300 tested, under 10 active. AID 652233;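 active means yellow fluorescent protein signal ratio exceeding the buffer control mean by over 5 SD of those controls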;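 further: ratio is mean of duplicate wells from kinetic YFP trace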
ClC-1 rat inh – selectivity of TMEM16A inhibitors: inhibition of rat ClC-1 chloride channel | CHO ClC-1-YFP, iodide influx fluorescence quench; iodide control reads 0, buffer control 100 | 2,300 tested, under 10 active | ratio percent, % at 10 µM | shares compounds with ANO1 block;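 active means duplicate-mean ratio percent above the mean of iodide-only control wells, which defines zero, plus 5 of their SD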;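 further: higher percent means stronger block of ClC-1 iodide influx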
Starred values were filed as active, the others as inactive; i = inactive; . = not tested or not shown. Most compounds without a hit are left out; they make up all but 2.4% or so of the library.

SMILES	Cardiac RTF inh	ANO1 block	cardiac RTF act	ANO1 activ	CRFR2-BP antag	CRFR2-BP ag	TMEM16A reconf	HEK293 Ca mobil	YFP-HEK293 quench	ClC-1 rat inh
CC1=C(C(=O)OCCOC(C)C)C(c2cccc3ccccc23)NC(=O)N1 (configuration not stated)	-3.0	i	1.3	i	-16.6	-1.8	.	.	.	.
O=C(Cn1nnc(-c2ccccc2)n1)N/N=C/c1ccco1	-10.2	i	6.2	i	45.0	3.6	.	.	.	.
Cc1csc(SCC(=O)c2cc(C)n(Cc3cccs3)c2C)n1	1.1	100*	-0.2	i	43.1	0.1	16.5%*	i	-1.26	-14.0
COc1ccc2sc(-c3ccc(N(C)C)cc3)c(C#Cc3cncn3C)c2c1	-1.1	.	3.7	i	-1.9	3.3	.	.	.	.
CC1(C)CC(=O)C2=C(C1)N(c1cccc(Cl)c1)C(=O)NC2(C(F)(F)F)C(F)(F)F	1.9	i	-0.9	i	-3.5	-1.6	.	.	.	.
CCOC(=O)C1CCN(S(=O)(=O)c2cc3c4c(c2)C(C)C(=O)N4CCC3)CC1 (configuration not stated)	3.9	i	-6.3	i	-5.7	-0.3	.	.	.	.
O=S(=O)(Nc1nc2ccccc2s1)c1ccc(Cl)s1	-6.1	100*	-10.9	i	58.4*	-0.2	30.5%*	i	-0.848	-16.0
CC1=C(C(=O)N2CCOCC2)CC(CC(=O)NC2CCCC2)C(=O)N1Cc1ccccc1 (configuration not stated)	.	.	.	.	23.3	0.0	.	.	.	.
CC(C)[C@H](NC(=O)c1ccccc1)C(=O)OCC(=O)/C=C1/N(C)c2ccccc2C1(C)C	-5.8	25*	4.8	i	-12.5	-1.6	22.5%*	i	-1.35	2.0
O=c1[nH]cccc1-c1nc2ccccc2[nH]1	-2.1	i	-0.6	i	7.2	3.3	.	.	.	.
COC(=O)CSc1nnc(CNC(=O)Cc2ccccc2)n1-c1ccccc1OC	-6.0	i	6.2	i	14.2	-2.8	.	.	.	.
CCn1c(CSc2nc3ccccc3s2)nc2ccccc21	4.8	100*	-0.5	i	2.5	0.0	43.0%*	i	-0.857	-8.5
CC1(C)COCN1S(=O)(=O)c1ccc(C(=O)Nc2nnc(-c3ccc(Cl)s3)o2)cc1	.	100*	.	.	21.7	89.8*	i	i	-0.858	-17.5
Cc1oc(-c2ccc(Cl)cc2)nc1CN1CCCC(C(=O)N2CCOCC2)C1 (configuration not stated)	-2.9	i	3.0	i	0.1	3.9	.	.	.	.
Cc1cccc(-c2nc3sc(C)cc3c(=O)o2)c1	-7.8	i	-3.5	i	-0.8	0.1	.	.	.	.
Cc1csc2c(N3CCN(C(=S)Nc4ccc(C(F)(F)F)cc4)CC3)ncnc12	-5.1	100*	-8.6	i	-16.7	2.2	i	i	-1.14	-18.5
CSc1nc(Oc2ccc(=O)[nH]n2)nc(N(C)C)n1	0.6	i	-2.5	i	-4.7	-1.0	.	.	.	.
CCCCCOC(=O)CSc1nnc(-c2cc(OC)c(OC)c(OC)c2)o1	-1.1	25*	2.3	i	-3.3	1.2	i	i	-1.08	-9.0
Cc1ccccc1-c1nc2ccc(Cl)cc2c(=O)n1O	6.1	i	-1.0	i	7.0	-1.5	.	.	.	.
N#CC1=C(N)OC2=C(CCc3ccccc32)C1c1ccccc1 (configuration not stated)	9.7	100*	8.9	i	-2.4	-0.1	51.5%*	i	-1.1	-10.0
CC(C)(C)c1csc(SCC(=O)Nc2ccc(Cl)cn2)n1	-9.6	100*	4.1	i	-10.2	-0.8	i	i	-1.22	-5.0
CC(C)CN(C(=O)COC(=O)/C=C/c1ccc(Cl)c(Cl)c1)c1c(N)n(Cc2ccccc2)c(=O)[nH]c1=O	-6.1	.	-1.1	i	10.3	4.4	.	.	.	.
Cn1c(NN)nc2sc3c(c2c1=O)CC(C)(C)OC3	-3.4	i	-0.4	i	-1.1	-0.1	.	.	.	.
N#Cc1ccccc1NC(=O)COC(=O)c1ccc2c(c1)OCO2	2.5	.	-0.9	i	4.8	0.8	.	.	.	.
CC(=O)Nc1ccc(/C=N/N2C(=O)NC(C)(c3ccc(OC(F)F)cc3)C2=O)cc1 (configuration not stated)	0.9	100*	0.3	-13.3*	-91.4	129.8*	93.0%*	i	-0.958	-5.5
SMILES	Cardiac RTF inh	ANO1 block	cardiac RTF act	ANO1 activ	CRFR2-BP antag	CRFR2-BP ag	TMEM16A reconf	HEK293 Ca mobil	YFP-HEK293 quench	ClC-1 rat inh
CCc1cc(C(=O)COc2ccccc2F)c(O)cc1O	-5.0	100*	-1.1	i	38.0	-1.0	47.0%*	i	-1.1	-12.0
Cn1c(=O)cc(Nc2ccccc2)c2c(=O)n(-c3ccccc3)c(=O)n(-c3ccccc3)c21	-1.1	i	1.6	i	7.9	-1.3	.	.	.	.
CC1CCN(C(=O)COC(=O)c2ccc3c(c2)C(=O)N(Cc2ccco2)C3=O)CC1	4.1	.	-8.4	i	3.0	-0.1	.	.	.	.
COc1ccc(/C=N\NC(=O)C2C(=O)NCC2c2ccccc2)cc1O (configuration not stated)	-4.9	i	-1.2	i	-13.2	3.8	.	.	.	.
Cc1csc2c(N3CCN(C(=O)Nc4ccc(Cl)c(Cl)c4)CC3)ncnc12	-7.0	25*	2.6	i	-8.2	-1.1	29.0%*	i	-0.801	-20.0
O=C(Cn1nc(-c2cccc([N+](=O)[O-])c2)c2ccccc2c1=O)NCC1CCCO1 (configuration not stated)	-6.6	i	1.0	i	1.9	-1.3	.	.	.	.
Cc1ccc(S(=O)(=O)N2CCCCC2C(=O)N(C)c2ccccc2)cc1 (configuration not stated)	8.1	i	7.6	i	3.7	-2.5	.	.	.	.
Cc1cc(C)c(S(=O)(=O)Nc2ccccc2-c2ccccc2)c(C)c1	2.2	25*	6.2	i	-32.2	3.5	i	i	-1.27	-4.5
CCc1noc(C)c1C(=O)N1CC(C)SC1=Nc1ccc(Cl)cc1 (configuration not stated)	1.4	.	2.1	i	-5.7	-3.3	.	.	.	.
c1ccc(-c2nc(CSc3nnc(-c4cccs4)o3)cs2)cc1	-5.0	100*	2.6	i	9.8	2.7	i	i	-1.19	-4.0
CC(=O)c1cccc(NS(=O)(=O)c2ccc(N/C=C\C(=O)c3ccc(F)cc3)cc2)c1	-3.9	100*	-3.8	i	2.5	1.1	32.0%*	i	-1.06	-25.5
COc1ccc(COc2cc(-c3cccc(OC)c3)nc3ccc(NC(=O)c4ccc(N(C)C)cc4)cc23)cc1	-4.0	i	0.0	i	6.3	0.8	.	.	.	.
COC(=O)c1cn(NC(=O)c2ccccc2[N+](=O)[O-])c(=O)c2ccccc12	-1.9	i	-0.1	i	-4.3	-0.9	.	.	.	.
